Measurements taken from publication PMC10313818.

Key:
[1] = target: 60 kDa heat shock protein, mitochondrial (UniProt P10809); experiment: cross-link between two proteins; cross-linking mass spectrometry
[2] = target: ADP/ATP translocase 3 (UniProt P12236); experiment: cross-link between two proteins; co-fractionation; cross-linking mass spectrometry
Chain of ADP/ATP translocase 3 (P12236 whole entry): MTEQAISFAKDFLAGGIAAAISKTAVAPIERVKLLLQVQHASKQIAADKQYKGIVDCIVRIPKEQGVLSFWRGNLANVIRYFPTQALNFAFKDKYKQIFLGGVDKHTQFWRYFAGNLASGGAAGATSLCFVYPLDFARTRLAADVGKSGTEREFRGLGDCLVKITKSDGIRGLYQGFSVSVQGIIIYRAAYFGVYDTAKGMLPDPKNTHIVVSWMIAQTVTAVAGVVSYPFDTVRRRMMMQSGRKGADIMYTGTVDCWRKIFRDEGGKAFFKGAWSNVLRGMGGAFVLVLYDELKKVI

Substance	listed as a hit [1]	listed as a hit [2]
Putative GTP-binding protein 6, O43824	yes	
ADP/ATP translocase 2, P05141		yes
